Shown is part of a subset that was picked to be rich in hits.
Methyltransferases = Primary Screen for Target Class Profiling of Small Molecule Inhibitors of Methyltransferases; purified enzyme, MTase-Glo SAH luminescence; hits give low values; calls only at 40 µM; actives 3.9% (n = 25,000); call rule not given here
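Each enzyme was assayed with SAM and its substrate. SAH formation detected by MTase-Glo luminescence; single-point 40 uM screen[…].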
* hit, by the source's call; i = inactive; + = active, no number; ! = a repeat was not active. On the % scale 0 is the no-effect control and ±100 the full control effect.

SMILES	Methyltransferases
O=C(Nc1cccc2c1CCCC2)N1Cc2ccccc2-n2cccc2C1c1cccs1 (stereo not drawn)	i
CCOc1ccc(NC(=O)N2Cc3ccccc3-n3cccc3C2c2ccc(OC)cc2)cc1 (stereo not drawn)	i
COc1ccc(C2c3cccn3-c3ccccc3CN2C(=O)Nc2cccc(C)c2C)cc1 (stereo not drawn)	i
CCC1c2cccn2-c2ccccc2CN1C(=O)NCc1cccc(OC)c1 (stereo not drawn)	i
Cc1ccccc1C1c2cccn2-c2ccccc2CN1C(=O)Nc1cccc(Cl)c1C (stereo not drawn)	i
CCOc1ccc(C2c3cccn3-c3ccccc3CN2C(=O)Nc2cccc(OC)c2)cc1 (stereo not drawn)	i
Cc1cccc(NC(=O)N2Cc3ccccc3-n3cccc3C2c2ccc(N(C)C)cc2)c1C (stereo not drawn)	i
CCCN(CCC)[C@@H]1CCc2ccc(O)cc2C1	i
Cc1ccc(NC(=O)N2Cc3ccccc3-n3cccc3C2C)cc1Cl (stereo not drawn)	i
CC1CCCC(O)CC(=O)Cc2cc(O)cc(O)c2C(=O)O1 (stereo not drawn)	i
O=C(NCc1ccccc1)N1Cc2ccccc2-n2cccc2C1c1cccc(Cl)c1 (stereo not drawn)	i
CCCN(CCC)C1CCc2ccc(O)cc2C1 (stereo not drawn)	+
Cc1ccc(C2c3cccn3-c3ccccc3CN2C(=O)Nc2ccc(Cl)cc2)cc1 (stereo not drawn)	i
COc1cccc(CNC(=O)N2Cc3ccccc3-n3cccc3C2c2cc(F)cc(F)c2)c1 (stereo not drawn)	i
CCCN(CCC)C1CCc2cccc(O)c2C1 (stereo not drawn)	i
COc1ccc(C2c3cccn3-c3ccccc3CN2C(=O)Nc2cc(OC)cc(OC)c2)cc1 (stereo not drawn)	i
CCOc1ccc(NC(=O)N2Cc3ccccc3-n3cccc3C2c2ccc(C)cc2)cc1 (stereo not drawn)	i
O=C1Nc2ccc3ncsc3c2/C1=C/c1cnc[nH]1	+
Cc1ccc(C2c3cccn3-c3ccccc3CN2C(=O)Nc2cccc(C)c2C)cc1 (stereo not drawn)	i
Cc1[nH]c2ccc(Cl)cc2c1CCN(C)C	+
CCc1ccccc1NC(=O)N1Cc2ccccc2-n2cccc2C1C(C)C (stereo not drawn)	i
CCOc1ccc(C2c3cccn3-c3ccccc3CN2C(=O)Nc2cc(Cl)ccc2C)cc1 (stereo not drawn)	i
Cc1cc(C)cc(NC(=O)N2Cc3ccccc3-n3cccc3C2C)c1 (stereo not drawn)	i
Cc1ccc(C2c3cccn3-c3ccccc3CN2C(=O)Nc2ccc(C)c(Cl)c2)cc1 (stereo not drawn)	i
CCOCCCNC(=O)N1Cc2ccccc2-n2cccc2C1c1cc(F)cc(F)c1 (stereo not drawn)	i
SMILES	Methyltransferases
COc1ccc(NC(=O)N2Cc3ccccc3-n3cccc3C2c2ccc(F)cc2)c(OC)c1 (stereo not drawn)	i
COc1cc(O)c2c(c1)CCC[C@@H](O)[C@H](O)C(=O)/C=C\C[C@H](C)OC2=O	i
COc1ccc(OC)c(NC(=O)N2Cc3ccccc3-n3cccc3C2c2cccc(Cl)c2)c1 (stereo not drawn)	i
CCc1ccccc1NC(=O)N1Cc2ccccc2-n2cccc2C1c1cccs1 (stereo not drawn)	i
COCCCNC(=O)N1Cc2ccccc2-n2cccc2C1c1ccc(F)cc1 (stereo not drawn)	i
CC(C)c1ccc(C2c3cccn3-c3ccccc3CN2C(=O)NCc2ccco2)cc1 (stereo not drawn)	i
CCOc1ccccc1NC(=O)N1Cc2ccccc2-n2cccc2C1c1ccc(Cl)cc1 (stereo not drawn)	i
CC(C)C1c2cccn2-c2ccccc2CN1C(=O)Nc1ccc(F)c(Cl)c1 (stereo not drawn)	i
O=C(NCc1ccccc1)N1Cc2ccccc2-n2cccc2C1c1ccccc1Cl (stereo not drawn)	i
N#C/C(=C/c1ccc(O)c(O)c1)C(N)=S	+!
CN1CCc2cc(O)cc3c2[C@H]1Cc1ccc(O)c(O)c1-3	+
CCCCCOc1cc2c(cc1-c1cc(/C=C/C(=O)O)ccc1O)C(C)(C)CCC2(C)C	+
CSc1ccc(C2c3cccn3-c3ccccc3CN2C(=O)NCc2ccc(F)cc2)cc1 (stereo not drawn)	i
C=C(CO)C(=O)O[C@H]1CC(=C)[C@@H]2C[C@H](O)C(=C)[C@@H]2[C@H]2OC(=O)C(=C)[C@@H]21	+
COc1ccc(C2c3cccn3-c3ccccc3CN2C(=O)NCc2ccco2)cc1OC (stereo not drawn)	i
CC(C)c1cccc(C(C)C)c1O	i
CCOC(=O)C1CCC(CNC(=O)N2Cc3ccccc3-n3cccc3C2c2ccccc2)CC1 (stereo not drawn)	i
CC1Oc2cc3c(-c4c(O)cc(O)c5c(O)c6c(cc45)OC(C)C(C)C6=O)c(O)cc(O)c3c(O)c2C(=O)C1C (stereo not drawn)	+
CCCN1CCO[C@@H]2c3cc(O)ccc3OC[C@H]21	i
O=C(Nc1ccc(F)cc1F)N1Cc2ccccc2-n2cccc2C1c1ccc(F)cc1 (stereo not drawn)	i
CSc1ccc(C2c3cccn3-c3ccccc3CN2C(=O)Nc2cc(Cl)ccc2C)cc1 (stereo not drawn)	i
CCOC(=O)c1ccc(NC(=O)N2Cc3ccccc3-n3cccc3C2c2cccs2)cc1 (stereo not drawn)	i
O=C(NC1CCCC1)N1Cc2ccccc2-n2cccc2C1c1ccccc1Cl (stereo not drawn)	i
COC(=O)c1cccc(NC(=O)N2Cc3ccccc3-n3cccc3C2c2ccc(SC)cc2)c1 (stereo not drawn)	i
Cc1nccc2c1[nH]c1ccccc12	i
SMILES	Methyltransferases
CC(C)C1c2cccn2-c2ccccc2CN1C(=O)Nc1ccccc1 (stereo not drawn)	i
Cc1ccc(C)c(NC(=O)N2Cc3ccccc3-n3cccc3C2c2ccccc2Cl)c1 (stereo not drawn)	i
c1ccc2c(N3CCNCC3)cccc2c1	+
COc1ccccc1NC(=O)N1Cc2ccccc2-n2cccc2C1c1cc(F)cc(F)c1 (stereo not drawn)	i
CC[C@@H](CO)NC(=O)[C@@H]1C=C2c3cccc4[nH]cc(c34)C[C@H]2N(C)C1	+
Cc1ccc(C)c(NC(=O)N2Cc3ccccc3-n3cccc3C2C(C)C)c1 (stereo not drawn)	i
Cc1ccccc1NC(=O)N1Cc2ccccc2-n2cccc2C1c1ccccc1C (stereo not drawn)	i
COc1ccc(NC(=O)N2Cc3ccccc3-n3cccc3C2c2cccc(Cl)c2)cc1OC (stereo not drawn)	i
Cc1c2ccncc2c(C)c2c1[nH]c1ccccc12	+
COc1ccc(C2c3cccn3-c3ccccc3CN2C(=O)Nc2ccc(C)cc2)cc1OC (stereo not drawn)	i
O=S1(=O)N(CCN2CC=C(c3c[nH]c4cc(F)ccc34)CC2)c2cccc3c2N1CCC3	+
CN1CCC[C@@H]1Cc1c[nH]c2ccc(Nc3ncccc3[N+](=O)[O-])cc12	+
NC(=O)CI	+
COc1ccc(C2c3cccn3-c3ccccc3CN2C(=O)Nc2ccc(C)c(C)c2)cc1 (stereo not drawn)	i

Screening data as filed in PubChem BioAssay.
